In all, about 52,000 compounds went through this assay and about 4,300 (8.3%) were called active. Cut-off read from the data, not from the text of the source: active = survival mostly below about 52% (no sharp cut-off); inactive = mostly above about 56%. The list comes from a sample in which actives are over-represented; it also holds similar structures and randomly drawn compounds.

The assay concerns DeltatarO mutant. The assay is described as follows: growth inhibition of S. aureus wild type versus tarO mutant, primary screen, teichoic acid synthesis inhibitors, RN4220, OD600 (AID 463173). The conditions noted are these: OD600, 18 h, hits give low values, screened at 18.75 µg/mL (by protocol).
Take `COc1cc(NC(=O)N(Cc2ccco2)C2CCN(C(C)=O)CC2)cc(OC)c1OC`: the survival is 134% (inactive).
Consider `Cc1cc(C(=O)Nc2cccc(C)c2C)c2c(C)nn(-c3cccc(F)c3)c2n1`, for which the survival is 94% (inactive).
Regarding `CCC1CN(C(=O)NCc2ccccc2)c2cc(C)ccc2O1` (centres undefined), the survival was 51% (inactive).
On to `COc1ccc(-c2nc(-c3ccccc3)c(-c3ccccc3)[nH]2)cc1Br`, for which the survival is 59% (inactive).
To `COc1ccc2oc(=O)c(C(=O)NCc3ccco3)cc2c1` belongs 100% (inactive).
As to `O=c1c2ccccc2nc2sc(Nc3cccc(C(F)(F)F)c3)nn12`, the survival was 86% (inactive).
As for `CCOC(=O)c1ccc(N2CCN(c3ccc(F)cc3)CC2)c(NC(=O)Nc2cccc(OC)c2)c1`, the survival is 70% (inactive).
In the case of `COC(=O)c1ccc(C=Nc2ccc(O)c(-c3nc4ccccc4o3)c2)cc1`, the survival is 93% (inactive).
As for `Cc1ccc(NC(=O)CSc2nc3ccc(NC(=O)COc4ccc(C)cc4)cc3s2)cc1`, the survival was 83% (inactive).
On to `CCc1ccccc1NC(=O)N1CC(C)Sc2ccccc21` (centres undefined), for which the survival was 77% (inactive).
As for `CCc1ccc(C(=O)CSc2nc(-c3ccccc3)nc3c2CCCC3)cc1`, the survival was 60% (inactive).
For `CCc1cccc(C)c1NC(=O)Cn1ccn(Cc2ccc(Cl)cc2)c(=O)c1=O`, the survival is 41% (active).
For `O=C(Cn1ncc2c3ccccc3n(Cc3ccccc3)c2c1=O)N1CCCCCC1`, the survival is 82% (inactive).
For `Cc1ccccc1OC(=O)CSc1nnc(-c2ccc(F)cc2)o1`, the survival is 63% (inactive).
As for `CCc1nnc2n1N(C(C)=O)C(c1ccc(C(C)(C)C)cc1)=C(C(C)=O)S2`, the survival was 96% (inactive).
Consider `COc1cccc(N2CC(NC(=O)C3CCCC3)CC2=O)c1` (centres undefined), for which the survival was 46% (active).
`O=C(Nc1nc2ccc(F)cc2s1)c1nc(SCc2ccccc2F)ncc1Cl`: the survival was 48% (inactive).
Regarding `COC(=O)c1c(NC(=O)C2c3ccccc3Oc3ccccc32)sc2c1CCC(C(C)(C)C)C2` (centres undefined), the survival was 78% (inactive).
For `CC(=O)N1CCCc2cc(S(=O)(=O)NCc3ccccc3Cl)ccc21`, the survival is 112% (inactive).
Turning to `CCOc1ccccc1CNC(=O)CCCN1C(=O)COc2ccc(C)cc21`, the survival was 93% (inactive).
To `O=C(CCC(=O)N1CC2CCCN2c2ccccc21)NCc1ccc(F)cc1` (centres undefined) belongs 0% (active); to `CCOc1ccc(CNC(=O)Cc2ccc(NC(=O)N3CCSc4ncccc43)cc2)cc1`, 96% (inactive).
On to `CCCCc1ccc(NC(=O)c2ccc3c(c2)CCN3S(=O)(=O)CC)cc1`, for which the survival was 38% (active).
With `Nc1c(C(=O)NCc2ccc(Cl)cc2Cl)nnn1Cc1ccc(Br)cc1`, the survival is 45% (active).
To `CCc1ccccc1NC(=O)NCc1ccc2c(c1)CCN2C(=O)c1ccccc1` belongs 125% (inactive); to `Oc1ccc(-c2nc3ccc(Cl)cn3c2Nc2ccc3c(c2)OCO3)cc1`, 106% (inactive); to `Cc1cc2oc(C(=O)Nc3c(C(=O)Nc4ccccc4)oc4ccccc34)cc(=O)c2cc1C`, 106% (inactive).
With `Cc1nn(C(=O)c2ccccc2)c2c1C(=O)CC(C)(C)C2`, the survival was 74% (inactive).
For `Cc1ccc(C)c(NC(=O)C2CCCN2S(=O)(=O)c2ccc3c(c2)n(C)c(=O)c(=O)n3C)c1` (centres undefined), the survival is 38% (active).
For `Cn1nnnc1SCCNCc1ccc(OCc2ccc(Cl)cc2)cc1`, the survival is 68% (inactive).
`CCCOc1ccc(CNC(=O)Cn2ncn3c(cc4sc(CC)cc43)c2=O)cc1`: the survival is 94% (inactive).
Regarding `O=C(CSc1nc2ccccc2n1Cc1ccccc1)Nc1ccccn1`, the survival is 81% (inactive).
On to `O=C(NCCOCCn1c(=O)oc2ccccc21)Nc1cccc(Cl)c1`, for which the survival is 75% (inactive).
On to `COCCCn1c(SCC(=O)Nc2ccc(F)cc2)nc2c(sc3ccccc32)c1=O`, for which the survival was 81% (inactive).
Take `COc1ccc(Cl)cc1NC(=O)NCCc1c(C)nn(C)c1C`: the survival was -1% (active).
As for `CCCCN(C)c1nnc(NC(=O)Nc2cccc(C(C)=O)c2)s1`, the survival was 93% (inactive).
`CCCCCOc1ccc(C(=O)CCN2CCOCC2)cc1`: the survival is 90% (inactive).
Turning to `Cc1ccc(CNCC(C)O)s1` (centres undefined), the survival is 73% (inactive).
With `CCCCN(CC)C(=O)c1nn(-c2ccc(OC)cc2)c(=O)c2c1c1ccccc1n2C`, the survival is 82% (inactive).
For `COc1cccc(CNC(=O)c2cc(S(=O)(=O)N3CCCCCC3)cn2C)c1`, the survival is 82% (inactive).
As to `Cc1nc2nc(SCC(=O)NCCc3ccc(Cl)cc3)nn2c(C)c1Cc1ccccc1Cl`, the survival was 99% (inactive).
As to `COc1ccc(C)cc1NC(=O)c1cc(S(=O)(=O)N2CCC(C)CC2)ccc1F`, the survival is 98% (inactive).
Regarding `CCOC(=O)c1ccc(NC(=O)C2Cc3ccccc3CN2S(=O)(=O)c2ccc(Cl)cc2)cc1` (centres undefined), the survival was 53% (inactive).
Consider `Cc1cccc(NC(=O)CSc2nnc3[nH]c(=O)cc(C)n23)c1C`, for which the survival is 75% (inactive).
`CCOC(=O)C1CCN(c2cc(C)c(C#N)c3nc4ccccc4n23)CC1`: the survival was 100% (inactive).
Turning to `O=C(/C=C/c1ccccc1)N1CCN(Cc2cc(=O)n3nc(-c4ccccc4)sc3n2)CC1`, the survival was 90% (inactive).
With `Cc1ccc(-c2onc(C)c2C)cc1S(=O)(=O)N1CCc2ccccc21`, the survival is 86% (inactive).
With `COC(=O)c1ccccc1NC(=O)CSc1nc(-c2ccccc2)cc(C(F)(F)F)n1`, the survival was 25% (active).
Under `CCCn1c(=O)c2sccc2n2c(CCCC(=O)NC3CCC(C)CC3)nnc12` (centres undefined) stands 100% (inactive); under `CCc1ccccc1NC(=O)Nc1c[nH]c(=O)[nH]c1=O`, 75% (inactive).
With `CC(C)Oc1ccc(CNC(=O)CCCn2c(=O)c3cccn3c3cccnc32)cc1`, the survival is 111% (inactive).
Take `CSc1ncc(C(=O)N2CCN(c3cccc(Cl)c3)CC2)c(C)n1`: the survival is 0% (active).
Regarding `COC(=O)c1c(-c2ccc(Cl)cc2)noc1N1CCN(c2ccc(F)cc2)CC1`, the survival was 83% (inactive).
To `Cc1ccc(Cn2c(SCc3ccc(C(=O)N4CCCCC4)cc3)nc3ccncc32)cc1` belongs 7% (active); to `COc1ccc(CNC(=O)c2cc3c(=O)n(Cc4ccco4)ccc3nc2C)c(OC)c1`, 67% (inactive); to `CC1=C(c2ccc(C(C)C)cc2)S(=O)(=O)N=C1N1CCC(C(=O)NCc2ccco2)CC1`, 79% (inactive).
Under `COc1ccc(C(=O)Nc2nnc(S(=O)(=O)N3CCN(c4ccc(C)cc4)CC3)s2)cc1` stands 48% (active).
With `COc1ccccc1NC(=O)CCCOc1cc(=O)n(C)c2ccccc12`, the survival was 114% (inactive).
To `CC(C)C(=O)Nc1cccc(C(=O)Nc2nnc(C(F)(F)F)s2)c1` belongs 58% (inactive); to `COc1ccc(-n2cnc3cc(C(=O)NCCC4=CCCCC4)ccc32)cc1`, 75% (inactive); to `CC(C)C(c1nnnn1C1CCCC1)N1CCN(C(=O)c2ccco2)CC1` (centres undefined), 86% (inactive).
Under `Cc1ccc(-c2nc(CS(=O)(=O)CC(=O)NC(C)CCc3ccccc3)c(C)o2)cc1` (centres undefined) stands 63% (inactive); under `CCOC(=O)c1c(NC(=O)COc2ccc(C)cc2C(C)(C)C)sc2c1CCC(C)C2` (centres undefined), 55% (inactive).
With `COC(=O)c1cc2occc2n1CC(=O)Nc1ccc(C(C)C)cc1`, the survival is 93% (inactive).
As to `COc1ccc(Cn2c(=O)c3cccnc3n(CC(=O)Nc3c(C)cc(C)cc3C)c2=O)cc1`, the survival is 87% (inactive).
As to `O=C(Nc1ccc(N2CCOCC2)c(C(=O)O)c1)c1ccc(Br)cc1`, the survival was 8% (active).
Take `Cc1ccn2c(Nc3ccccc3C)c(-c3ccccn3)nc2c1`: the survival is 11% (active).
In the case of `CC(C)c1ccc(CNc2nc(-c3ccco3)nn2C(=O)c2ccc([N+](=O)[O-])cc2)cc1`, the survival is 79% (inactive).
As for `COc1ccc(OC)c(NC(=O)CSC2=Nc3ccccc3C3=NC(CC(=O)NCc4ccc(F)cc4)C(=O)N23)c1` (centres undefined), the survival is 52% (active).
As to `O=c1ccnc(NCCc2ccccc2)[nH]1`, the survival was 104% (inactive).
For `Cc1nc2ccn(Cc3cccs3)c(=O)c2cc1C(=O)NCc1ccc(Cl)cc1`, the survival was 49% (inactive).
As for `CCOC(=O)c1ccc2ncc(C(=O)OCC)c(Nc3ccc(C)c(Br)c3)c2c1`, the survival is 39% (active).
For the compound `O=C(c1ccco1)c1cn(CCOc2ccc(Cl)cc2)c2ccccc12`, the survival was 78% (inactive).
Under `CCc1ccccc1NC(=O)Cn1nnc(C(=O)NCc2cccs2)c1N` stands 94% (inactive); under `CN(C)S(=O)(=O)c1ccc(C(=O)Nc2c(C(=O)Nc3ccc(F)cc3)oc3ccccc23)cc1`, 73% (inactive); under `O=C(Cc1ccccc1)NC1CCN(S(=O)(=O)c2cccc(F)c2)CC1`, 80% (inactive).
On to `Cc1c(Cl)cccc1-n1ncc(C(=O)NC2CCCCC2)c1C1CCN(C(=O)OC(C)(C)C)CC1`, for which the survival is 94% (inactive).
As to `O=C(Nc1ccc(F)cc1Cl)c1cnc(N2CCOCC2)c2ccccc12`, the survival is 104% (inactive).
Regarding `Cc1nnc(NC(=O)c2nc(SCc3ccccc3F)ncc2Cl)s1`, the survival is 90% (inactive).
For the compound `Cc1ccc(-c2cc(C(=O)Oc3ccccc3Cl)no2)cc1C`, the survival is -1% (active).
On to `COc1ccc(C(=O)Oc2c(Sc3ccc(C)cc3)c(C)nn2C(C)(C)C)cc1OC`, for which the survival is 115% (inactive).
Consider `CC(=O)c1cccc(NC(=O)c2sc(-n3nc(C)c(CCC(C)C)c3C)nc2C)c1`, for which the survival was 53% (inactive).
`COC(=O)Cn1c(C2CC(=O)N(c3c(C)cccc3C)C2)nc2ccccc21` (centres undefined): the survival was 58% (inactive).
For `Cc1ccc(C)c(N2CCN(C3(c4ccccc4)C(=O)c4ccccc4C3=O)CC2)c1`, the survival is 98% (inactive).
As to `Cc1nc2ccccc2n1CC(O)COc1ccc(C(=O)O)cc1` (centres undefined), the survival was 46% (active).
On to `CCn1c(N2CCN(C(=O)Nc3ccc(Cl)c(C(F)(F)F)c3)CC2)nc2ccccc21`, for which the survival was 0% (active).
Consider `N#Cc1ccccc1NC(=O)C(=O)NCC(c1cccnc1)N1CCc2ccccc21` (centres undefined), for which the survival was 53% (inactive).
Regarding `COc1cc(-c2noc(-c3ccc(NC4CCCCC4)c([N+](=O)[O-])c3)n2)cc(OC)c1OC`, the survival was 76% (inactive).
Take `CCOc1ccc(N(c2nc(-c3ccc(OC)c(OC)c3)no2)c2nc(-c3ccc(OC)c(OC)c3)no2)cc1`: the survival is 73% (inactive).

The record behind these values is PubChem BioAssay AID463173 (ICCB-Longwood Screening Facility, Harvard Medical School, 2010).
